Experimental data taken from PubChem BioAssay (NCATS).
Records with an inconclusive call do not appear. Active and inactive are the calls of the source. Calls follow the shape of the dose curve; as a rule, active = well fitted cell-killing curve with a large enough effect; inconclusive = small, poorly fitted or top-dose-only effect, or effect the other way; inactive = flat fitted curve, though single readings scatter.

Key:
Assay in all cases: Primary qHTS to identify gynecologic anti-cancer compounds using libraries of approved drugs and bioactive compounds (AID 1345084); also: nearly all actives have a fitted effect of over 55% in size
[1] = system: C33A; conditions: Gynecologic cancer cell panel viability, ATPlite luminescence, 48 h; series mostly up to 57.5 µM
Procedure, shortened: (§1)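 ATP-based viability (ATPlite), 1,000 cells/well, 16 h pre-incubation, 48 h compound at 37 C, 5% CO2, 15 min RT before read.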

[2] = system: CAOV3; conditions: Gynecologic cancer cell panel viability, ATPlite luminescence, 48 h; series mostly up to 57.5 µM
Procedure, shortened: as §1

[3] = system: CASKI; conditions: Gynecologic cancer cell panel viability, ATPlite luminescence, 48 h; series mostly up to 57.5 µM
Procedure, shortened: as §1

[4] = system: Es-2; conditions: Gynecologic cancer cell panel viability, ATPlite luminescence, 48 h; series mostly up to 57.5 µM
Procedure, shortened: as §1

[5] = system: HeLa; conditions: Gynecologic cancer cell panel viability, ATPlite luminescence, 48 h; series mostly up to 57.5 µM
Procedure, shortened: as §1

[6] = system: Hek293T; conditions: Gynecologic cancer cell panel viability, ATPlite luminescence, 48 h, control line for the selectivity index; series mostly up to 57.5 µM
Procedure, shortened: as §1

[7] = system: JEG-3; conditions: Gynecologic cancer cell panel viability, ATPlite luminescence, 48 h; series mostly up to 57.5 µM
Procedure, shortened: as §1

[8] = system: OV90; conditions: Gynecologic cancer cell panel viability, ATPlite luminescence, 48 h; series mostly up to 57.5 µM
Procedure, shortened: as §1

[9] = system: PA-1; conditions: Gynecologic cancer cell panel viability, ATPlite luminescence, 48 h; series mostly up to 57.5 µM
Procedure, shortened: as §1

[10] = system: SKOV3; conditions: Gynecologic cancer cell panel viability, ATPlite luminescence, 48 h; series mostly up to 57.5 µM
Procedure, shortened: as §1

[11] = system: Tov-21-G; conditions: Gynecologic cancer cell panel viability, ATPlite luminescence, 48 h; series mostly up to 57.5 µM
Procedure, shortened: as §1

[12] = system: Tov112D; conditions: Gynecologic cancer cell panel viability, ATPlite luminescence, 48 h; series mostly up to 57.5 µM
Procedure, shortened: as §1
% is scaled to controls: 0 for no effect and ±100 for the full control effect.

COCCN(C)Cc1ccc2nc3sc(C(=O)N(C)C4CCCCC4)cn3c2c1
inactive: Potency [1] | Potency [2] | Potency [3] | Potency [4] | Potency [5] | Potency [6] | Potency [7] | Potency [8] | Potency [9] | Potency [10] | Potency [11] | Potency [12]

COC1CC(=O)CCC(C)OC(=O)CC1O (stereo not drawn)
inactive: Potency [1] | Potency [2] | Potency [3] | Potency [4] | Potency [5] | Potency [6] | Potency [7] | Potency [8] | Potency [9] | Potency [10] | Potency [11] | Potency [12]

CC(C)C(C#N)O[C@@H]1O[C@H](CO[C@@H]2OC[C@](O)(CO)[C@H]2O)[C@@H](O)[C@H](O)[C@H]1O (stereo partly drawn)
inactive: Potency [1] | Potency [2] | Potency [3] | Potency [4] | Potency [5] | Potency [6] | Potency [7] | Potency [8] | Potency [9] | Potency [10] | Potency [11] | Potency [12]

CC(c1c[nH]c2ccccc12)C(O)C(=O)O (stereo not drawn)
inactive: Potency [1] | Potency [2] | Potency [3] | Potency [4] | Potency [5] | Potency [6] | Potency [7] | Potency [8] | Potency [9] | Potency [10] | Potency [11] | Potency [12]

O=C(O)CCc1cc2ccoc2cc1O[C@@H]1O[C@H](CO[C@@H]2OC[C@](O)(CO)[C@H]2O)[C@@H](O)[C@H](O)[C@H]1O
inactive: Potency [1] | Potency [2] | Potency [3] | Potency [4] | Potency [5] | Potency [6] | Potency [7] | Potency [8] | Potency [9] | Potency [10] | Potency [11] | Potency [12]

OC[C@H]1O[C@@H](Oc2ccc3c(c2)OC[C@H]2c4cc5c(cc4O[C@@H]32)OCO5)[C@H](O)[C@@H](O)[C@@H]1O
inactive: Potency [1] | Potency [2] | Potency [3] | Potency [4] | Potency [5] | Potency [6] | Potency [7] | Potency [8] | Potency [9] | Potency [10] | Potency [11] | Potency [12]

CN1C(=O)c2ccccc2-n2c(nc3ccccc3c2=O)/C1=C/c1ccccc1
inactive: Potency [1] | Potency [2] | Potency [3] | Potency [4] | Potency [5] | Potency [6] | Potency [7] | Potency [8] | Potency [9] | Potency [10] | Potency [11] | Potency [12]

CC1CCC2(C)C(CC(O)C(O)C23CO3)C1(C)CCC1=CC(=O)OC1O (stereo not drawn)
inactive: Potency [1] | Potency [2] | Potency [3] | Potency [4] | Potency [5] | Potency [6] | Potency [7] | Potency [8] | Potency [9] | Potency [10] | Potency [11] | Potency [12]

COC(=O)CC[C@@H](C)[C@H]1CC[C@H]2[C@@H]3CC(=O)[C@H]4C[C@H](OC(C)=O)CC[C@]4(C)[C@H]3CC[C@]12C
inactive: Potency [1] | Potency [2] | Potency [3] | Potency [4] | Potency [5] | Potency [6] | Potency [7] | Potency [8] | Potency [9] | Potency [10] | Potency [11] | Potency [12]

N[C@@H](CC(=O)N1CCn2c(nnc2C(F)(F)F)C1)Cc1[nH]nc2c(F)c(F)ccc12
inactive: Potency [1] | Potency [2] | Potency [3] | Potency [4] | Potency [5] | Potency [6] | Potency [7] | Potency [8] | Potency [9] | Potency [10] | Potency [11] | Potency [12]

CC(C)C1=CC2=CCC3[C@](C)(CCC[C@@]3(C)C(=O)O)C2CC1=O (stereo partly drawn)
inactive: Potency [1] | Potency [2] | Potency [3] | Potency [4] | Potency [5] | Potency [6] | Potency [7] | Potency [8] | Potency [9] | Potency [10] | Potency [11] | Potency [12]

CC1(CO)CC[C@]2(C(=O)O[C@@H]3O[C@H](CO)[C@@H](O)[C@H](O)[C@H]3O)CC[C@]3(C)C(=CCC4[C@@]5(C)C[C@H](O)[C@H](O[C@@H]6OC[C@@H](O)[C@H](O)[C@H]6O)[C@@](C)(CO)C5CC[C@]43C)C2C1 (stereo partly drawn)
inactive: activity change, negative = cytotoxicity [1] 5.37% [at 11.6 µM] | activity change, negative = cytotoxicity [2] -5.98% [at 11.6 µM] | activity change, negative = cytotoxicity [3] 3.16% [at 11.6 µM] | activity change, negative = cytotoxicity [4] -0.538% [at 11.6 µM] | activity change, negative = cytotoxicity [5] 1.08% [at 11.6 µM] | activity change, negative = cytotoxicity [6] 6.32% [at 11.6 µM] | activity change, negative = cytotoxicity [7] 16.2% [at 11.6 µM] | activity change, negative = cytotoxicity [8] 9.02% [at 11.6 µM] | activity change, negative = cytotoxicity [9] -3.32% [at 11.6 µM] | activity change, negative = cytotoxicity [10] 2.79% [at 11.6 µM] | activity change, negative = cytotoxicity [11] 4.01% [at 11.6 µM] | activity change, negative = cytotoxicity [12] -0.665% [at 11.6 µM]

CC1CCC2C(C)(C)CC(C)(CO)C2(O)C1C(=O)O (stereo not drawn)
inactive: Potency [1] | Potency [2] | Potency [3] | Potency [4] | Potency [5] | Potency [6] | Potency [7] | Potency [8] | Potency [9] | Potency [10] | Potency [11] | Potency [12]

CC1(C)CCCC2(C)C1C(O)C=C(CO)C2(O)C(=O)O (stereo not drawn)
inactive: Potency [1] | Potency [2] | Potency [3] | Potency [4] | Potency [5] | Potency [6] | Potency [7] | Potency [8] | Potency [9] | Potency [10] | Potency [11] | Potency [12]
